High-throughput results from PubChem BioAssay.
TDP43 rescue – TDP-43 toxicity inhibition in yeast. AID 652104. hit rate 1.8% among 410,000. Potency, µM (highest dose often 46.1 µM), without a hit: at the top dose growth rescue (activation), usual class: activators. TDP-43 expressing yeast growth rescue, BacTiter-Glo, 24 h; note: % of control where 0% means no effect; nearly all actives have a fitted effect of over 50% in size
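Luminescence from BacTiter-Glo reports growth of TDP-43-expressing yeast after 24 hr at 30 deg C with compound. Cells were raffinose-pregrown to mid-log, then seeded in galactose medium at OD600=0.02.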
aSyn yeast inh – inhibitors of alpha-synuclein toxicity in yeast; Yeast expressing alpha-synuclein, growth rescue, BacTiter-Glo, 24 h; hit rate 0.14% among 370,000; AID 652106; Potency, µM (top dose mostly 46.1 µM), without a hit: at the highest dose growth rescue (activation), most hits filed as activators; note: % of control where 0% means no effect; nearly all actives have a fitted effect of over 65% in size
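Screening used galactose-induced yeast with toxic alpha-synuclein levels, exposed to compound for 24 hr at 30 deg C. Cell growth, read with BacTiter-Glo luminescence, gave the measured signal.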
FUS yeast rescue – suppressors of FUS proteinopathy in yeast. S. cerevisiae FUS-expressing, growth rescue, OD600, 24 h. Potency, µM (titrated, usually from 76.6 µM), actives largely listed as activators. hit rate 0.24% among 390,000;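 note: plate controls were DMSO vehicle for no effect and reference control for full effect; nearly all actives have a fitted effect of over 55% in size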
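Cultures pregrown in 2.5% raffinose medium are shifted to minimal medium containing 2% galactose to express toxic FUS. Compounds are tested at several concentrations. After 24hr at 30C, growth is quantified at 600 nm absorbance.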
Abeta rescue – A-beta toxicity reversal in yeast | yeast expressing A-beta42, growth rescue, OD600, 48 h; response scale: 0% DMSO, 100% iron-clioquinol control | Potency, µM (highest dose often 46.1 µM), most hits filed as activators | hit rate 0.063% among 410,000; note: nearly all actives have a fitted effect of over 55% in size
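Growth rescue measured by 600 nm absorbance after 48 h yeast culture at 30 C with compound. Values normalized between DMSO and an equimolar ferric chloride plus clioquinol control.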
* = called active by the depositor; i = inactive; ? = inconclusive; nt = no result given. A selection: hits, their analogues and other compounds. The true share with any hit is near 2.1%. Calls come from the whole dose curve; as a rule, active = well fitted curve in the direction sought with a large enough effect; inconclusive = small, poorly fitted or top-dose-only effect, or another doubt; inactive = no such curve, though single readings can be large; an effect the other way counts as inactive or inconclusive. Potency is the fitted concentration of half-maximal effect.

SMILES | TDP43 rescue | aSyn yeast inh | FUS yeast rescue | Abeta rescue
CC(=O)CC[C@@H]1CC[C@]2(CCCN(C(=O)C(C)(C)C)C2)O1 | nt | nt | i | nt
CC(=O)NCC1COc2ccccc2O1 (stereo unspecified) | 18% | 4% | i | i
O=C(O)c1ccc(C2CCCCC2)cn1 | 13µM* | ? | i | i
CCC(C)[C@@H](NC(=O)OC(C)(C)C)c1nnc(S(=O)(=O)Cc2cccc(C)c2)o1 (stereo partly specified) | 7.9µM* | 7% | i | i
CCCc1cc(N2CCN(c3ccccc3F)CC2)n2cnnc2n1 | 20µM* | nt | i | i
Cc1ccc(C)c(S(=O)(=O)Nc2ccc(O)cc2)c1 | -2% | 1% | i | i
COc1ccc(/C=C/C(=O)OCC(=O)NCCCc2ccccc2)cc1OC | 35µM* | 1% | i | i
Cc1ccc(-c2noc(-c3ccc(N4CCCC4)c([N+](=O)[O-])c3)n2)cc1 | -3% | nt | i | i
OCc1ccccc1-c1ccc2nncn2c1 | 35µM* | ? | i | i
CCOC(=O)c1cnc(NCc2ccccc2)nc1C | 7.1µM* | nt | i | i
Cc1cc(N2CCOCC2)n2ncc(-c3ccc(Cl)cc3)c2n1 | 18% | -1% | i | i
O=[N+]([O-])c1nn(-c2ccccc2)n(O)c1=NC1CCN(Cc2ccccc2)CC1 | 4% | -4% | i | i
COc1ccc(C(=O)Nc2ccc(Nc3ccccc3)cc2)cc1[N+](=O)[O-] | ? | ? | i | i
Cc1cc(NCc2ccccn2)n2nc(C)c(-c3ccc(Cl)cc3)c2n1 | 7.1µM* | 3% | i | i
CCOC(=O)[C@@]12CCC3=C1N(CCC3)C(=O)[C@H](CC(=O)NCc1ccc(C)o1)C2 | nt | nt | i | nt
c1ccc(-n2ncc3c(N4CCN(CCOc5cccc6ccccc56)CC4)ncnc32)cc1 | 20µM* | -1% | i | i
Cc1ccccc1C(=O)N(Cc1ccccn1)CC1CCCO1 (stereo unspecified) | nt | nt | i | nt
Cc1ccc2ccc(C(Nc3ccccc3)c3ccc(Cl)cc3)c(O)c2n1 (stereo unspecified) | 5.6µM* | ? | i | 16µM*
COc1ccc(CC(=O)O/N=C(\N)c2ccc(C)cc2)cc1 | 7.9µM* | 4% | i | i
O=C(N/N=C/c1cccc(F)c1)NC1CCCCC1 | 13µM* | 14% | i | i
O=C(Nc1nc(OCCN2CCCC2=O)cnc1/C=C\c1ccccc1)c1cc2ccccc2s1 | 19% | ? | 40µM* | i
Cc1ccc(CSc2nnc(-c3cc(-c4ccc(C)cc4)n[nH]3)n2N)cc1 | nt | nt | i | nt
COc1cccc(CNC(=O)c2cccc(Br)c2)c1 | 22µM* | -20% | i | i
CCC[C@H]1[C@@H](NC(=O)c2cccnc2)CC[C@@]23CCCN2C(=O)CCC[C@@H]13 | nt | nt | i | nt
CC(C)CC(=O)N1CCN(c2ccc([N+](=O)[O-])cc2Cl)CC1 | 13µM* | ? | i | i
SMILES | TDP43 rescue | aSyn yeast inh | FUS yeast rescue | Abeta rescue
COc1ccc(C)cc1S(=O)(=O)N1CCC(C)CC1 | 19% | 7% | i | i
COc1cccc2sc3ccc(C#CC4(O)CCCCC4)cc3c(=O)c12 | 16µM* | -7% | ? | i
Cc1ccccc1N1CCN(C(=S)c2ccccc2)CC1 | 11µM* | -3% | nt | i
COC(=O)CN1CCN(C(=O)c2nocc2C)CC1 | nt | nt | i | nt
Cc1ccc(C)c(N2CCN(C(=O)CC3Sc4ccccc4NC3=O)CC2)c1 (stereo unspecified) | 22µM* | ? | ? | i
CCc1ccccc1N(C)C(=O)c1cn(-c2cccc(OC)c2)c(=O)c2ccccc12 | 20µM* | nt | i | i
CCn1c(SCc2ccc(C)cc2)nnc1-c1cnccn1 | 11µM* | 2% | i | i
COCCCNC(=O)c1ccc2c(c1)NC(=O)C(C)(C)O2 | nt | nt | i | nt
O=C(CCCC(=O)c1ccccc1)Nc1ccc(F)cc1 | 5.6µM* | -8% | i | i
CCOC(=O)N1CCN(c2ncc3c(n2)CC(c2ccc(Cl)cc2)CC3=O)CC1 (stereo unspecified) | 13µM* | 2% | i | i
COc1cccc(C2Nc3ccccc3C(=O)N2Cc2ccccc2)c1 (stereo unspecified) | 20% | 3% | i | i
